Molecules are shown by their SMILES. Measured potencies and affinities stand elsewhere. Records with an inconclusive call do not appear. Values without a mark were called inactive. No rule for the calls is given here.

CAAX prenyl protease 1 (Saccharomyces cerevisiae (strain ATCC 204508 / S288c)), sequence (P47154 whole entry, looked up): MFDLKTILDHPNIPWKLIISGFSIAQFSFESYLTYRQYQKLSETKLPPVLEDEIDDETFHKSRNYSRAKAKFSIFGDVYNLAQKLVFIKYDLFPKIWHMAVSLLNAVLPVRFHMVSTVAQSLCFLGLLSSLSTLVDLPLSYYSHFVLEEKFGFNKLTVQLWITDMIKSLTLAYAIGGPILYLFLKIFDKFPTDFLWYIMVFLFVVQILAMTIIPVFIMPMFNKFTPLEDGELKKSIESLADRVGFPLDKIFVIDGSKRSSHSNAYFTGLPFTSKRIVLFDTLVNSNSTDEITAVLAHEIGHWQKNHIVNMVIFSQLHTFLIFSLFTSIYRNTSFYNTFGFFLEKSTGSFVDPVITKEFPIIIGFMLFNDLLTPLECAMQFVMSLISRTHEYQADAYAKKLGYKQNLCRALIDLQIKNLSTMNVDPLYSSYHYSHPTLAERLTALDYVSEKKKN

This test concerns the target CAAX prenyl protease 1 (Saccharomyces cerevisiae (strain ATCC 204508 / S288c)) (UniProt P47154). Nature of the test: yeast CAAX protease Ste24 inhibition – biochemical, S. cerevisiae, plate reader, cherry-pick, dose response (AID 488815).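 Also: 0% = neutral control wells and -100% = no enzyme wells.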 As to conditions: series mostly up to 10 µM; activity change, negative = inhibition: at the top concentration.
For the compound `CCN1CCN(CC(O)COc2ccc3c(C)cc(=O)oc3c2)CC1` (stereo not given), the “activity change, negative = inhibition” value is 34.4%.
On to `Nc1c(C(=O)Nc2cccc(C(=O)O)c2)sc2nc3c(cc12)CCCC3`, for which the “activity change, negative = inhibition” value is -6.49%.
The same measure for `CCOC(=O)c1ccc(NC(=O)N2CCN(Cc3ccccc3)CC2)cc1`: 11.5%.
The result for `CCCCn1c(=O)[nH]c(=O)c2c1nc(-c1ccc(OC)c(Br)c1)n2CC(C)C` reads 23.6%.
On to `O=C(Nc1sc2c(c1C(=O)c1ccc(Cl)cc1)CCCC2)c1cccnc1`, for which the “activity change, negative = inhibition” value was 18.3%.
Regarding `COc1cc(-c2nc3ccccn3c2/N=C/c2cccc(OC)c2O)ccc1O`, the “activity change, negative = inhibition” value was -6.59%.
The result for `COc1cccc2sc3ccc(C#CC4(O)CCCCC4)cc3c(=O)c12` reads 17.2%; that for `COc1cc(-c2nc3ccccn3c2/N=C/c2cc(OC)c(OC)c(OC)c2)ccc1O`, -1.51%; that for `CN1CCN(C(=S)NC(=O)c2ccccc2Cl)CC1`, 12.7%.
The result for `CCC1CCCCN1C(=O)NC(=O)c1ccccc1` (stereo not given) reads 29%; that for `COc1ccc(S(=O)(=O)NCC2CCCO2)cc1NC(=O)c1ccccc1F` (stereo not given), 9.65%; that for `CCn1cc(/C=C(\NC(=O)c2ccccc2)C(=O)N2CCOCC2)c2ccccc21`, -6.81%.
The same measure for `Cc1ccc(C(=O)c2c3ccccc3[n+]([O-])n2CCO)cc1`: 0.667%.
`C=C(C)CSc1nc2sc3c(c2c(=O)n1-c1ccc(OC)cc1)CCN(C)C3`: the “activity change, negative = inhibition” value was 27.2%.
The same measure for `CCn1c(C)nc2c(=O)oc3ccccc3c21`: 4.3%.
The result for `O=C(CN1CCC(NC(=O)c2ccc(Br)cc2)CC1)NCc1cccs1` reads 13.2%; that for `Cc1cc(Cl)c2oc(C(=O)N3CCN(C(=O)c4ccco4)CC3)c(C)c2c1`, 33.6%; that for `Clc1ccc(CN2CCc3c([nH]c4ccccc34)C2)cc1Cl`, -22.6%.
The same measure for `Cc1cccc(NC(=O)c2cc(S(=O)(=O)N3CCCCC3)c[nH]2)c1C`: 15.9%; for `O=C(O)CCc1nc2cc(C(F)(F)F)ccc2n(Cc2ccccc2)c1=O`: 7.73%.
Turning to `CCOC(=O)c1c(NC(=O)COc2ccccc2F)sc2c1CC(C)(C)NC2(C)C`, the “activity change, negative = inhibition” value was -87.1%.
The result for `CCn1nc(C)cc1C(=O)NC1CC(C)(C)Cc2c1cnn2-c1cccc(F)c1` (stereo not given) reads 22.5%; that for `COc1ccc(Cl)cc1Nc1nc(C)nc2c1oc1ccccc12`, -11.6%.
The same measure for `CC(=O)c1c(C)oc2ccc(NS(=O)(=O)c3ccc(C(=O)O)cc3)cc12`: 32%; for `O=C(CC1(O)C(=O)N(C/C=C/c2ccccc2)c2ccccc21)c1ccccn1` (stereo not given): 12.8%; for `Cc1ccc(C(=O)N2N=C(c3ccccc3O)CC2c2ccccc2)cc1` (stereo not given): 8.19%.
The result for `Cc1ccccc1NS(=O)(=O)c1ccc(C(=O)NCC(c2ccccc2)N(C)C)cc1` (stereo not given) reads 11.8%; that for `C/C(Cl)=C\Cn1c(O)c(N=NC(N)=S)c2cc(Br)ccc21`, 14.3%.
As to `CCCCNC(=S)NNC(=O)CCn1cc(C)cn1`, the “activity change, negative = inhibition” value was 35.5%.
As for `COC(C[C@@H]1O[C@@H]1C(=O)[C@@H](C)OCc1ccccc1)OC`, the “activity change, negative = inhibition” value was 36.5%.
The same measure for `CC1=C(C(=O)OCc2ccccc2)C(c2ccc(-c3ccccc3)cc2)NC(=O)N1CCCC(=O)O` (stereo not given): 21.9%; for `CCN1CCN(c2ccc(NC(=O)c3cccc(OCc4ccccc4)c3)cc2)CC1`: 8.02%.
The result for `COc1ccccc1NC(=O)CN(c1ccc(C23CC4CC(CC(C4)C2)C3)cc1)S(C)(=O)=O` reads 4.28%; that for `NC(=O)c1nsc(C(=O)N(c2ccccc2F)C(C(=O)NCc2ccccc2)c2ccc(O)cc2)c1N` (stereo not given), -125%.
The same measure for `CC1=NN(c2ccccc2)C(=O)/C1=C\c1ccc(Br)s1`: 14.5%; for `N/C(Cc1ccc([N+](=O)[O-])cc1)=N\OC(=O)c1ccc2ccccc2c1`: 37.9%; for `O=C(COc1ccccc1)Nc1cccc(-c2nc3cc4ccccc4cc3[nH]2)c1`: 10.7%.
Consider `O=S(=O)(c1ccccc1)c1nc(-c2ccco2)oc1N1CCCCC1`, for which the “activity change, negative = inhibition” value is 13.8%.
On to `COc1cc2c(cc1OC)C(C)N(C(=O)c1cc3c(=O)oc4ccc(C)cc4c3s1)CC2` (stereo not given), for which the “activity change, negative = inhibition” value was 15.4%.
`O=C(c1cnc(Cl)c(Cl)c1)N1CCC(Cc2ccccc2)CC1`: the “activity change, negative = inhibition” value was 16.9%.

(Values after PubChem BioAssay AID488815 (Broad Institute, 2010).)
